# Laboratory results reported in PubChem BioAssay (NCI).
# This is part of a sample that, as a whole, favours compounds with a hit. Of some 83,000 tested, about 20% had one in any assay.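 Interpretation: 100, growth as untreated; towards 0, rising growth inhibition; 0, no net growth; 0 to -100, cell death. Compounds scoring below 10 were considered active.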 Activity calls are given as the source filed them.
# System: HL-60(TB) leukemia
# Experiment: NCI-60 one-dose screen, 48 h (100 = growth as untreated, 0 = no growth, -100 = all killed)
# Conditions: 10 µM unless noted
row,Structure (SMILES),growth
1,CC(C)C[C@H](NC(=O)CNC(=O)C[C@H]1O[C@@H]2OC3(C)CC[C@H]4[C@H](C)CC[C@@H]([C@H]1C)[C@@]24O3)B(O)O,3.8% (active)
2,O=C(NNC(=S)NC(=O)c1ccccc1)c1ccc(OCc2nc3ccc(Cl)cc3[nH]2)cc1,1.3% (active)
3,Cc1ccc(/C=C/C(=O)c2ccc(S(=O)(=O)NCCNc3nc(Nc4ccc(F)cc4)nc(N(C)C)n3)cc2)cc1,13.5% (inactive)
4,C=C1CCC2C3(C)COC(c4ccccc4F)OC3CCC2(C)C1C/C=C1/C(=O)OCC1O (configuration not stated),-0.649% (active)
5,O=[N+]([O-])c1ccc(-c2nc(-c3ccccc3)c(-c3ccccc3)n2-c2ccc(S(=O)(=O)Nc3ncccn3)cc2)cc1,38.2% (inactive)
6,CCCCCCCCc1cccc(CC(=O)Nc2ccc(C)cc2C(=O)O)c1,33.5% [25 µM] (inactive)
7,CN(C)c1nc(NCCNS(=O)(=O)c2ccc(C3=Nc4c(N)nc(N)nc4NC(c4ccc(Cl)cc4)C3)cc2)nc(N2CCOCC2)n1 (configuration not stated),28.1% (inactive)
8,COc1ccc(NC(=O)Nc2ccc(OCc3ccc(F)cc3)cc2)cc1,83.1% (inactive)
9,N#Cc1c(Cl)nc(SCc2ccc(F)cc2)nc1-c1ccc(F)cc1,50.2% (inactive)
10,COc1ccc(CCC2NCCc3c(Br)c4c(c(OC)c32)OCO4)cc1 (configuration not stated),-11.6% (active)
11,COc1ccc(/C=C/C(=O)c2ccc(S(=O)(=O)NCCNc3nc(Nc4ccc(F)cc4)nc(N(C)C)n3)cc2)cc1,17.2% (inactive)
12,Cn1cc(-c2cc3nc(-c4cn(C)c5ncccc45)cc(N)n3n2)c2ccccc21,-44.8% (active)
